Laboratory results as given in the supplement of paper PMC4894684.
Values joined by “and” are separate entries in the source; they are usually repeats but may differ in a detail not shown here. Equal entries are not always repeated. Structures can show the parent of a compound that is named as a salt. ± gives the standard deviation of the averaged measurements. About 15 (2%) of roughly 1,000 compounds showed an effect of 50% or more. Shown is part of a subset that was picked to be rich in strong results.

These compounds were tested on HFF (assay: uninfected host cell viability relative to vehicle control; higher = less host cell toxicity). Settings: 5 µM; 72 h; oxygen 21 %.

Structure (SMILES)	uninfected host cell viability
O=c1[nH]ccc2c(S(=O)(=O)N3CCCNCC3)cccc12 [HA 1100 hydrochloride]	90 ± 3.1%
CC(=Cc1ccc(C(=O)O)cc1)c1ccc2c(c1)C(C)(C)CCC2(C)C	80.4 ± 2.1%
COc1ccc2[nH]c([S+]([O-])Cc3ncc(C)c(OC)c3C)nc2c1 (stereo unspecified) [Omeprazole]	85.1 ± 2.2%
Nc1[nH]nc2nnc(-c3c(-c4ccccc4)nn4ccccc34)cc12	94.685 ± 0.091%
Cc1ccc2c(c1)c1c3n2CCNC3CCC1 (stereo unspecified) [Pirlindole mesylate]	88 ± 6.3%
N[C@@H](CSS(=O)(=O)O)C(=O)O [S-Sulfo-L-cysteine sodium salt]	99.5 ± 1.1%
CC(=O)NCCc1c(Cc2ccccc2)[nH]c2ccccc12 [Luzindole]	101 ± 4.8%
COC(=O)/C=C/c1cccc(N(Cc2ccc(-c3ccc(N(C)C)cc3)cc2)C(=O)C2CCCCC2)c1 [Fexaramine]	96 ± 2.3%
N[C@@H](Cn1ccc(=O)n(Cc2ccccc2C(=O)O)c1=O)C(=O)O	84.8% and 85.7%
CCCCC1CCC(c2nc(-c3ccncc3)no2)CC1 (stereo unspecified)	102 ± 3.9%
COC(=O)C[C@](O)(CCCC(C)(C)O)C(=O)O[C@@H]1C(OC)=C[C@]23CCCN2CCc2cc4c(cc2[C@H]13)OCO4 [Homoharringtonine]	28.6 ± 2.8%
Nc1ncnc2n[nH]c(Nc3ccc(F)cc3)c12	80.93 ± 0.35%
CC(O)(C(=O)Nc1ccc(S(=O)(=O)c2ccccc2)cc1)C(F)(F)F (stereo unspecified)	99.7 ± 2.5%
CC(C)c1ccc(C(=O)c2cccs2)c(SCCCCCCCCN(C)C)n1	74.54 ± 0.56%
CNC(=O)[C@H]1O[C@@H](n2cnc3c(NCc4cccc(I)c4)ncnc32)[C@H](O)[C@@H]1O	80.94 ± 0.44%
NC(C(=O)O)c1ccc(C(=O)O)c(C(=O)O)c1 (stereo unspecified)	83.7 ± 3.5%
CC1c2ccccc2CN1CC1=NCCN1 (stereo unspecified)	89 ± 2.3%
Cc1ccccc1C(=O)c1ccc(Nc2ccc(Br)cc2N)cc1Cl	84 ± 2.2%
COC(=O)C1=C(C)NC(C)=C([N+](=O)[O-])[C@H]1c1ccccc1C(F)(F)F	68.2 ± 1.7%
Nc1nc2c(ccc3ccccc32)s1	77.6 ± 1.3%
Cc1oncc1C(=O)Nc1ccc(C(F)(F)F)cc1 [Leflunomide]	93.41 ± 0.27%
N[C@H](C(=O)O)c1ccc(O)c(C(=O)O)c1 [(S)-3-Carboxy-4-hydroxyphenylglycine]	83.1 ± 0.11%
Oc1nc(-c2ccc(C(F)(F)F)cc2)nc2c1CSCC2	83.2 ± 2.4%

Structure (SMILES)	uninfected host cell viability
CCOC(=O)c1c(C)[nH]c2ccc3c(c12)CN1CCc2cc(OC)ccc2C1O3 (stereo unspecified)	96.1 ± 2.8%
Cc1cc(Cn2cnc3c2CC(C(=O)O)N(C(=O)C(c2ccccc2)c2ccccc2)C3)ccc1N(C)C (stereo unspecified)	82.1 ± 3.1%
O=C(c1ccc(F)cc1)C1CCN(CCn2c(=S)[nH]c3ccccc3c2=O)CC1 [Altanserin hydrochloride]	83.2 ± 2.8%
O=C1NC(=O)c2cc(Nc3ccccc3)c(Nc3ccccc3)cc21	93.23 ± 0.27%
CCc1cc2c(c(CC)n1)CCC(=O)N2Cc1ccc(-c2ccccc2-c2nn[nH]n2)cc1 [ZD 7155 hydrochloride]	94.11 ± 0.49%
CCc1ccc(OCc2ccccc2C(=O)Nc2ccc3nc(C)cc(N)c3c2)cc1	15 ± 0.61%
CC(C)c1onc(-c2c(Cl)cccc2Cl)c1COc1ccc(/C=C/c2cccc(C(=O)O)c2)c(Cl)c1	96.2 ± 2.9%
Cc1c(C(=O)NN2CCOCC2)nn(-c2ccc(Cl)cc2Cl)c1-c1ccc(I)cc1	90.8 ± 2.4%
c1nc(CC2CCNCC2)c[nH]1 [Immepip dihydrobromide]	81.5 ± 3.3%
CCCCNC(=O)[C@@H]1Cc2ccccc2N1C(=O)[C@@H](N)CC [Butabindide oxalate]	88.3 ± 5.3%
COc1ccc(Cl)cc1NC(=O)Nc1cc(C)nc2ccccc12	70.73 ± 0.28%
COc1ccc([C@@H]2CNC(=O)C2)cc1OC1CCCC1 [(R)-(-)-Rolipram]	82.9 ± 1%
c1ccc2oc(C3=NCCN3)cc2c1 [2-BFI hydrochloride]	84.5 ± 0.93%
OC(CCCN1CCN(c2ncc(F)cn2)CC1)c1ccc(F)cc1 (stereo unspecified)	110 ± 17%
CC#CCOC(=O)C1=CCCN(C)C1 [Arecaidine but-2-ynyl ester tosylate]	88 ± 1.3%
O=C(Nc1ccccc1)N[C@@H]1C[C@@H](C(=O)O)Nc2cc(Cl)cc(Cl)c21	87.6 ± 1.1%
CC1(CN2CCC(n3c(=O)[nH]c4ccccc43)CC2)OCc2ccccc2-n2cccc21 (stereo unspecified)	94.4 ± 2%
NC(=O)c1ccc(-c2nc(-c3ccccn3)c(-c3ccc4c(c3)OCO4)[nH]2)cc1	92.28 ± 0.26%
CC(Oc1ccc(O)cc1)(P(=O)(O)O)P(=O)(O)O	95.3 ± 1.8%
Cn1cc(C2=C(c3cn(CCCSC(=N)N)c4ccccc34)C(=O)NC2=O)c2ccccc21 [Ro 31-8220 mesylate]	14.2 ± 0.54%
O=C(O)CC/C=C\C[C@H]1CO[C@@H](c2ccccc2Cl)O[C@H]1c1ccccc1O	98.6 ± 1.1%
O=C1CC2(CCCC2)CC(=O)N1CCNCC1COc2ccccc2O1 (stereo unspecified)	85.64 ± 0.64%
Cc1nn(C)c2nc(NNC(=O)Nc3cc(Cl)nc(Cl)c3)cc(C(C)C)c12	89.2 ± 3.1%

Structure (SMILES)	uninfected host cell viability
O=C(O)COc1cccc(-c2ocnc2-c2nc(-c3ccccc3)c(-c3ccccc3)o2)c1	105 ± 3.5%
CCc1c2c(nc3ccc(O)cc13)-c1cc3c(c(=O)n1C2)COC(=O)[C@]3(O)CC	77.3 ± 8.2%
O=C(NCCCCN1CCN(c2cccc(Cl)c2Cl)CC1)c1ccc2c(c1)Cc1ccccc1-2	88.9 ± 4%
CCC(=O)NC1Cc2ccccc2C(c2ccccc2)C1 (stereo unspecified)	99.58 ± 0.97%
Nc1nc2c(cnn2CCc2ccccc2)c2nc(-c3ccco3)nn12	96.8 ± 2.3%
Cc1cc(C)c(S(=O)(=O)Nc2cccc(C(F)(F)F)c2)c(C)c1	82.4 ± 6.6%
NC(=O)CCCCn1ccc(NC(N)=NCC(F)(F)F)n1	85.9 ± 2.3%
CC(C)NCC(O)c1ccc2ccccc2c1 (stereo unspecified) [Pronethalol hydrochloride]	85.9 ± 2.6%
Nc1c(Br)cc(Br)cc1CN[C@H]1CC[C@H](O)CC1 [Ambroxol hydrochloride]	83.8 ± 1.4%
c1ccc(N2CCN(CCCOc3ccc4c(c3)OCO4)CC2)cc1 [BP 554 maleate]	90.9 ± 6.9%
CC(C)c1ccc2c(c1)CC[C@H]1[C@](C)(CN)CCC[C@]21C [Lylamine hydrochloride]	87.8 ± 1.4%
COCC(=O)O[C@]1(CCN(C)CCCc2nc3ccccc3[nH]2)CCc2cc(F)ccc2[C@@H]1C(C)C [Mibefradil dihydrochloride]	79.7 ± 4.6%
COc1ccc(-n2[nH]c3c4c(ncc3c2=O)CCCCC4)cc1	92.03 ± 0.15%
CN1CC(=O)N=C1NC(=O)Nc1cccc(Cl)c1 [Fenobam]	80.93 ± 0.68%
CCn1c(=O)[nH]c2ccccc21	95.8 ± 5.6%
CN1c2cc3c(cc2N=C(c2ccc(C(=O)O)cc2)c2ccccc21)C(C)(C)CCC3(C)C	100 ± 8.6%
CCN(CC)CCCC(C)Nc1nc(C)cc(Nc2ccc3nc(C)cc(N)c3c2)n1 (stereo unspecified)	80.4 ± 1.2%
CCOCC(O)COc1ccc(NC(=O)CC[S+](C)C)cc1 (stereo unspecified) [Suplatast tosylate]	97.7 ± 1.6%
C[C@H](NC(=O)c1sccc1OCc1ccc(Cl)cc1)c1ccccc1	115 ± 1.5%
CCCCCCCCCCCCCCCC(=O)O[C@H](CC(=O)O)C[N+](C)(C)C (racemic) [(±)-Palmitoylcarnitine chloride]	89.8 ± 4.6%
CC(=O)OCCNC(=O)c1cccnc1 [N-[2-(Acetoxy)ethyl]-3-pyridinecarboxamide]	82.8 ± 3.4%
N[C@@H](C(=O)O)c1ccc(C(=O)O)c(C(=O)O)c1	89 ± 7.8%
COc1cc(C[C@H]2C(=O)OC[C@@H]2Cc2ccc(OC)c(OC)c2)ccc1O [Arctigenin]	90 ± 1.6%

Structure (SMILES)	uninfected host cell viability
O=C(NC(NC(=S)Nc1ccc(F)c([N+](=O)[O-])c1)C(Cl)(Cl)Cl)C(c1ccccc1)c1ccccc1 (stereo unspecified)	86.1 ± 11%
O=c1cc(N2CCNCC2)oc2c(-c3ccccc3)cccc12	87.4 ± 1.8%
CCC(NC(C)C)C(O)c1ccc(O)c2[nH]c(=O)ccc12 (stereo unspecified) [Procaterol hydrochloride]	87.5 ± 1.7%
CCCCC[C@H](O)/C=C/[C@H]1[C@H](O)CC(=O)[C@@H]1CCCCCCC(=O)O [Alprostadil]	91.7 ± 4.5%
CN1Cc2c(C(=O)OC(C)(C)C)ncn2-c2ccsc2C1=O	97.9 ± 4.9%
O=C(/C=C/c1ccc(O)c(O)c1)O[C@H](Cc1ccc(O)c(O)c1)C(=O)O [Rosmarinic acid]	80.3 ± 1%
C[S+]([O-])c1ccc(-c2nc(-c3ccc(F)cc3)c(-c3ccncc3)[nH]2)cc1 (stereo unspecified)	89.4% and 88.6%
O=C(O)c1ccc(C=C2SC(=S)N(c3cccc(C(F)(F)F)c3)C2=O)cc1	87.8 ± 0.91%
NCCNC(=O)c1ccc(Cl)cn1 [Lazabemide hydrochloride]	94.7 ± 1.2%
CCCCCCCCCCCCCCCCn1cc[n+](Cc2ccccc2)c1C	32 ± 6.6%
COc1ccc(C(=O)Nc2sc3c(c2C(N)=O)CCCC3)cc1OC	80.1 ± 2.9%
CC(C1=C(CCN(C)C)Cc2ccccc21)c1ccccn1 (stereo in doubt) [(S)-(+)-Dimethindene maleate]	94.3 ± 0.97%
O=C1c2ccccc2S(=O)(=O)N1CCCCN1CCN(c2ncccn2)CC1 [Ipsapirone]	87.04 ± 0.35%
COc1ccc(NC(=O)c2cc(OCCCN(C)C)nn2Cc2ccccc2)cc1 [CFM 1571 hydrochloride]	81.7 ± 2%
CCC(=O)OCN1C(=O)C=CC1=O	90.82 ± 0.35%
CC[C@]1(O)C[C@H]2CN(CCc3c([nH]c4ccccc34)[C@@](C(=O)OC)(c3cc4c(cc3OC)N(C=O)[C@H]3[C@@](O)(C(=O)OC)[C@H](OC(C)=O)[C@]5(CC)C=CCN6CC[C@]43[C@@H]65)C2)C1 [Vincristine sulfate]	68 ± 2.9%
Cc1cc(NC(=O)Nc2ccc(N(C)C)cc2)c2cc(F)cc(F)c2n1	85.86 ± 0.3%
CCOC(=O)c1ccc(OC(=O)CCCCCNC(=N)N)cc1 [Gabexate mesylate]	89.8 ± 11%
CN(CCOc1ccc(-c2ccc3c(c2)OCO3)cc1C(C)(C)C)CC(=O)O	89.62 ± 0.17%
CCOc1cc(CC(=O)N[C@@H](CC(C)C)c2ccccc2N2CCCCC2)ccc1C(=O)O [Repaglinide]	93.7 ± 2.1%
CCOC(=O)[C@@H](C)Oc1cccc2c(=O)n(CC(=O)Nc3ccc4c(c3)OCCO4)ccc12	84.7 ± 0.99%
CCC(=O)NC[C@H](Cc1ccc(OCCc2nc(-c3ccccc3)oc2C)cc1)N/C(C)=C\C(=O)c1ccc(C(F)(F)F)cc1	102 ± 1.4%
